From PubChem BioAssay (Tox21)
Where “and” joins values, the source holds several entries; their conditions need not be identical. Equal entries are not always repeated. Inconclusive results are not listed. A call without a number means that no potency is given here. A structure can be active in one record and inactive in another. Calls of active or inactive are those of the source. Unless noted, the call rests on the fitted dose curve; in most records, active means well fitted curve in the direction sought with a large enough effect in the repeat runs; inconclusive means weak or mixed curves; inactive means no such curve, though single readings can be large; an effect the other way counts as inactive or inconclusive.

Columns and labels:
[1] = qHTS assay to identify small molecule antagonists of the glucocorticoid receptor (GR) signaling pathway - cell viability counter screen (AID 720693); further: nearly all actives have a fitted effect of over 55% in size
[2] = qHTS assay for identifying genotoxic compounds that show differential cytotoxicity against isogenic chicken DT40 cell lines with known DNA damage response pathways - wild type cell line (AID 743012); further: nearly all actives have a fitted effect of over 60% in size; further: potency means the concentration at half of the fitted maximal effect
In short: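 Using parental DT40 (300 cells/well), compounds delivered in DMSO incubate 40 h at 37 C/5% CO2. CellTiter-Glo reagent then stands 30 min at room temperature, and luminescence gives cell viability.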

[3] = qHTS assay for identifying genotoxic compounds that show differential cytotoxicity against isogenic chicken DT40 cell lines with known DNA damage response pathways - Rev3 mutant cell line (AID 743014); further: nearly all actives have a fitted effect of over 55% in size; further: potency means the concentration at half of the fitted maximal effect
[4] = qHTS assay for identifying genotoxic compounds that show differential cytotoxicity against isogenic chicken DT40 cell lines with known DNA damage response pathways - Rad54/Ku70 mutant cell line (AID 743015); further: nearly all actives have a fitted effect of over 60% in size; further: potency means the concentration at half of the fitted maximal effect
[5] = qHTS assay to identify small molecule antagonists of the androgen receptor (AR) signaling pathway - cell viability counter screen (AID 743033; further: nearly all actives have a fitted effect of over 45% in size)
[6] = qHTS assay to identify small molecule antagonists of the androgen receptor (AR) signaling pathway using the MDA cell line - cell viability counter screen (AID 743041; further: nearly all actives have a fitted effect of over 45% in size; further: potency means the concentration at half of the fitted maximal effect)
In short: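 MDA-kb2 AR-luc cells (MMTV-luciferase, AR/GR responsive) treated with compounds plus R1881 agonist for 16 h at 37C. CellTiter-Fluor added at 15.5 h; fluorescence read after 30 min in the same wells.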

[7] = target: Androgen receptor (Homo sapiens) (UniProt P10275); assay: qHTS assay to identify small molecule antagonists of the androgen receptor (AR) signaling pathway (AID 743035; active means well fitted inhibition curve with a large enough effect in the signal ratio in the repeat runs, not every such curve was filed as active; the % refers to the signal ratio)
In short: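 Using qHTS, AR-UAS-bla GripTite HEK293 cells received compound, then R1881, and were cultured 16 h at 37C/5% CO2 before a 2 h room-temperature LiveBLAzer B/G FRET substrate step and fluorescence measurement.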

[8] = target: Androgen receptor (Homo sapiens) (UniProt P10275); assay: qHTS assay to identify small molecule agonists of the androgen receptor (AR) signaling pathway (AID 743036; active means well fitted activation curve with a large enough effect in the signal ratio in the repeat runs, with a control signal flat, not every such curve was filed as active; the % refers to the signal ratio)
In short: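 Cell-based FRET reporter assay: HEK293 line with a UAS-beta-lactamase construct, compounds added in DMSO, 16 h exposure at 37C, then 2 h substrate step at room temperature and fluorescence intensity read.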

[9] = target: Androgen receptor (Homo sapiens) (UniProt P10275); assay: qHTS assay to identify small molecule agonists of the androgen receptor (AR) signaling pathway using the MDA cell line (AID 743040; further: nearly all actives have a fitted effect of over 20% in size); conditions: MDA-kb2 AR-luc cells, MMTV luciferase, 16 h, stronger effect = higher value
In short: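 MDA-kb2 breast carcinoma cells carrying MMTV-luciferase (responsive to AR and GR), plated 5 h then treated 16 h with compounds at 37C, 0% CO2. Read-out was ONE-Glo luminescence after 30 min at room temperature.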

[10] = target: Androgen receptor (Homo sapiens) (UniProt P10275); assay: qHTS assay to identify small molecule antagonists of the androgen receptor (AR) signaling pathway using the MDA cell line (AID 743042; further: nearly all actives have a fitted effect of over 55% in size)
In short: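 MDA-kb2 breast carcinoma cells carrying MMTV-luciferase (AR/GR responsive) were co-treated with compounds and the agonist R1881 for 16 h at 37C. Inhibition read as ONE-Glo luminescence; CellTiter-Fluor fluorescence measured in parallel for cytotoxicity.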

Androgen receptor (Homo sapiens), sequence (P10275 whole entry, looked up): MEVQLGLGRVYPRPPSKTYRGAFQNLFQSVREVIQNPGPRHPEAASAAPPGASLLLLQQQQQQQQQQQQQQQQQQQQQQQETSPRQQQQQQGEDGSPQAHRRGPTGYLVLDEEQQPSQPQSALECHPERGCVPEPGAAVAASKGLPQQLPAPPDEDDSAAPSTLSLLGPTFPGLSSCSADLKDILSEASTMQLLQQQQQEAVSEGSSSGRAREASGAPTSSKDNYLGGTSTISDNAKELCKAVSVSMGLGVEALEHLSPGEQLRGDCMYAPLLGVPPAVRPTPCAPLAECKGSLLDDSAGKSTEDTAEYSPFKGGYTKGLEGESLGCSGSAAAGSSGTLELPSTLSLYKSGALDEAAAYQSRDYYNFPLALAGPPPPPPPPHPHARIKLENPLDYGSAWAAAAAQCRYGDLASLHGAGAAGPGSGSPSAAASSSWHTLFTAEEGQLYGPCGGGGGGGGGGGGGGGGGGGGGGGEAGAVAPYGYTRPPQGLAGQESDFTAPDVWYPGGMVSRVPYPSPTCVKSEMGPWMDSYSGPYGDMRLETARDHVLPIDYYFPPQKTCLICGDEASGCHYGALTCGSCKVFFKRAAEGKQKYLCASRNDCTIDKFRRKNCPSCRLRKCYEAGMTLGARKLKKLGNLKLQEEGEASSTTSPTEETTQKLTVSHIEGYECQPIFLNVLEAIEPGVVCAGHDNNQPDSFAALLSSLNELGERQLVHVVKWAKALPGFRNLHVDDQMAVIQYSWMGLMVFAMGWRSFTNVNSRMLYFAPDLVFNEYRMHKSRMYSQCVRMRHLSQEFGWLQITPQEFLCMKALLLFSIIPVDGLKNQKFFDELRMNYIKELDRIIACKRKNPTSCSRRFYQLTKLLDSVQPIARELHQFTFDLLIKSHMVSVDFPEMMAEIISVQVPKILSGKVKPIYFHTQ

Structure (SMILES) | Potency [1] | Potency [2] | Potency [3] | Potency [4] | Potency [5] | Potency [6] | Potency [7] | Potency [8] | activity change ([9]; at 70.3 µM (top of the series)) | activity change ([9]; at 95 µM (top of the series)) | Potency [10]
O=C(Cl)c1ccc(C(=O)Cl)cc1 | inactive | inactive | inactive | inactive | inactive | inactive |  |  |  |  | 
COc1ccc2cc3[n+](cc2c1OC)CCc1cc2c(cc1-3)OCO2 | inactive | 2.37 µM (active) and 4.36 µM (active) | 3.35 µM (active) and 3.09 µM (active) | 4.22 µM (active) and 5.49 µM (active) |  | 22.1 µM (active) and 7.75 µM (active) |  |  |  |  | 
CC(=O)CC(=O)N(C)C | inactive | inactive | inactive | inactive | inactive | inactive |  |  |  |  | 
CCCCCCCCC(=O)O | inactive | inactive | inactive | inactive | inactive | inactive |  |  |  |  | 
OCC(CO)(CO)CO | inactive | inactive | inactive | inactive | inactive | inactive |  |  |  |  | 
CCOC(=O)c1ccc(O)cc1 | inactive | inactive | inactive | inactive | inactive | inactive |  |  |  |  | 
CC(=O)OC(C)(C)C1CC=C(C)CC1 (configuration not stated) | inactive | inactive | inactive | inactive and 54.5 µM (active) | inactive | inactive |  |  |  |  | 
C=CC(C)(C)C | inactive | inactive | inactive | inactive | inactive | inactive |  |  |  |  | 
CC(=O)Nc1ccc(CC(=O)O)cc1 | inactive | inactive | inactive | inactive | inactive | inactive |  |  |  |  | 
CC(O)CNCC(C)O (configuration not stated) | inactive | inactive | inactive | inactive | inactive | inactive |  |  |  |  | 
COC(=O)CCCCC(=O)OC | inactive | inactive | inactive | inactive | inactive | inactive |  |  |  |  | 
CC(C)c1ccc(C(C)C)cc1 | inactive | inactive | inactive | inactive | inactive | inactive |  |  |  |  | 
CC(=O)OCc1ccc2c(c1)OCO2 | inactive | inactive | inactive | inactive | inactive | inactive |  |  |  |  | 
CC[N+](CC)(CC(=O)Nc1c(C)cccc1C)Cc1ccccc1 | inactive | inactive and 43.3 µM (active) | inactive and 30.6 µM (active) | inactive | inactive | inactive |  |  |  |  | 
CC(=O)OC[C@H]1O[C@@](COC(C)=O)(O[C@H]2O[C@H](COC(C)=O)[C@@H](OC(C)=O)[C@H](OC(C)=O)[C@H]2OC(C)=O)[C@@H](OC(C)=O)[C@@H]1OC(C)=O | inactive | inactive | inactive | inactive | inactive | inactive |  |  |  |  | 
CCc1cccc(CC)c1N | inactive | inactive |  | inactive | inactive | inactive | inactive | inactive | 0.738% (inactive) | 0.21% (inactive) | inactive
CC(=O)OC/C=C(\C)CCC=C(C)C | inactive | inactive | inactive | inactive | inactive | inactive |  |  |  |  | 
COc1ccc([C@@H]2CC(=O)c3c(O)cc(O[C@@H]4O[C@H](CO[C@@H]5O[C@@H](C)[C@H](O)[C@@H](O)[C@H]5O)[C@@H](O)[C@H](O)[C@H]4O)cc3O2)cc1OC | inactive | inactive | inactive | inactive | inactive | inactive |  |  |  |  | 
CC1(C)[C@@H](O[C@H]2O[C@H](C(=O)O)[C@@H](O)[C@H](O)[C@H]2O[C@@H]2O[C@H](C(=O)O)[C@@H](O)[C@H](O)[C@H]2O)CC[C@]2(C)[C@H]3C(=O)C=C4[C@@H]5C[C@@](C)(C(=O)O)CC[C@]5(C)CC[C@@]4(C)[C@]3(C)CC[C@@H]12 | inactive | inactive | inactive | inactive | inactive | inactive |  |  |  |  | 
CCCCCCCC(=O)O | inactive | inactive | inactive | inactive | inactive | inactive |  |  |  |  | 
O=Cc1ccc(CO)o1 | inactive | inactive | inactive | inactive | inactive | inactive |  |  |  |  | 
CCCCCCCCCCCCCC(=O)O | inactive | inactive | inactive | inactive | inactive | inactive |  |  |  |  | 
CCCCC(CC)COC(=O)c1ccc(C(=O)OCC(CC)CCCC)cc1 (configuration not stated) | inactive | inactive |  | inactive | inactive | inactive | inactive | inactive | 2.15% (inactive) and 1.01% (inactive) |  | inactive
CC(C)=CCC/C(C)=C/C=O | inactive | inactive | inactive | inactive | inactive | inactive |  |  |  |  | 
CC1=CC(=O)CC(C)(C)C1 | inactive | inactive | inactive | inactive | inactive | inactive |  |  |  |  | 
O=C(O)C1=NN(c2ccc(S(=O)(=O)O)cc2)C(=O)C1 | inactive | inactive | inactive | inactive | inactive | inactive |  |  |  |  | 
